Rows were chosen to be rich in hits. Some 4.7% of all compounds tested hit in one or more screens of this group.
tim23-1 inh – growth inhibitors of tim23-1 mutant yeast, primary screen, luminescence, uHTS | actives 1.3% (n = 330,000) | S. cerevisiae tim23-1 growth, BacTiter-Glo luminescence, 24 h | inhibition, % at 20 µM | AID 463212, 2010;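 active means growth inhibition of the mutant yeast at or above 50%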;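 further: temperature-sensitive mutant grown at 25 °C; plate controls were DMSO-treated mutant yeast for no effect and medium wells lacking yeast for full effect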
PfHsp90 yeast 2 – growth inhibition of PfHsp90-expressing yeast, primary screen, antimalarial PfHsp90 inhibitor project, S. cerevisiae, BacTiter-Glo luminescence, single point, set 2; BacTiter-Glo ATP, 48 h; yeast lacking PDR1 and PDR3 efflux regulators; inhibition, % at 9.4 µM; actives 0.32% (n = 310,000); AID 504621, 2011;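 active means every replicate shows inhibition above about 80%, whatever the replicate mean, limit read from the data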;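 further: 0% = DMSO neutral controls and 100% = 20 µM radicicol positive controls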
ATG4B inhibitor – ATG4B protease inhibitors, primary screen, biochemical, fluorescence, uHTS. Cysteine protease ATG4B (Homo sapiens), Q9Y4P1. ATG4B cleavage of LC3-PLA2, NBD-HPC fluorescence, 1 h. inhibition, % at 8.33 µM. actives 0.51% (n = 340,000); in the data active means inhibition above about 40%
Target sequence (Q9Y4P1 whole entry, looked up): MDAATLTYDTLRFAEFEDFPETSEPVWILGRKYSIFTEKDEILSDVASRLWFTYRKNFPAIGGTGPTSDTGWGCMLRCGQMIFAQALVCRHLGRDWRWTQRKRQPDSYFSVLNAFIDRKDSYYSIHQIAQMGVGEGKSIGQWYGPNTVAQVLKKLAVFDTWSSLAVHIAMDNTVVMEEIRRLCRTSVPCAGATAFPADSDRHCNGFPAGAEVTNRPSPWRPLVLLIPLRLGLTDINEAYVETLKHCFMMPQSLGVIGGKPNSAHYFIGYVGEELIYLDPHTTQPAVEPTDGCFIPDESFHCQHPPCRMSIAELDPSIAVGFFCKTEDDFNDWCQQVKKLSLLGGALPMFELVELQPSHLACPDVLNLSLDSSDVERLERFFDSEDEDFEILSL
SKKanGAS inh – S. pyogenes SKKanGAS growth inhibitors in kanamycin, primary screen, streptokinase expression inhibitor project, SKKanGAS strain, BacTiter-Glo luminescence. 6 h. inhibition, % at 7.5 µM. actives 1.3% (n = 300,000). AID 1662, 2009;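 active means mean replicate score, as percent of positive control median, at least 50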;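 further: strain carries kanamycin resistance gene driven by streptokinase promoter and grows in 40 µg/ml kanamycin; loss of luminescence reflects streptokinase promoter inhibition or plain growth inhibition; 0% = median of DMSO wells and 100% = positive control at its reference dose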
tim10-1 inh – growth inhibitors of tim10-1 mutant yeast, primary screen, luminescence, uHTS. S. cerevisiae tim10-1 ts strain growth, BacTiter-Glo, 24 h. inhibition, % at 20 µM. actives 2.2% (n = 330,000). AID 463190, 2010;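 active means inhibition of at least 40%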;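 further: mutant grown at 25 °C; 0% = DMSO wells with yeast and 100% = wells holding no yeast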
TIM10 inh – growth inhibitors of isogenic TIM10 control yeast, primary screen, counter-screen for tim10-1 yeast inhibitor project, luminescence, uHTS; inhibition, % at 10 µM; S. cerevisiae TIM10 strain growth, BacTiter-Glo luminescence, 24 h; actives 1.4% (n = 330,000);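 active means inhibition of 40% or more at the single tested concentration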;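 further: wild-type TIM10 isogenic control strain grown at permissive 25 °C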
tim10-1 confirm – growth inhibitors of tim10-1 mutant yeast, confirmation, single concentration, luminescence, S. cerevisiae; S. cerevisiae tim10-1 ts strain growth, BacTiter-Glo, 24 h; inhibition, % at 20 µM; shares compounds with tim10-1 inh; actives 56% (n = 7,400);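 active means inhibition of yeast growth at or above a set limit in either of two repeat tests at 20 µM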;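 further: tim10-1 mutant grown at permissive 25 °C to find synthetic lethal compounds; 0% = DMSO yeast wells and 100% = medium wells without yeast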
tim10 confirm – growth inhibitors of wild-type TIM10 yeast, confirmation, counter-screen for tim10-1 synthetic lethality project, single concentration, luminescence, S. cerevisiae; shares compounds with TIM10 inh; S. cerevisiae tim10 strain growth, BacTiter-Glo luminescence, 24 h; inhibition, % at 10 µM; actives 63% (n = 4,600); AID 463215, 2010;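 active means inhibition of yeast growth at or above a set limit in either of two replicates at 10 µM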;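 further: this counterscreen used the strain with wild-type TIM10; 0% = yeast with DMSO and 100% = medium wells lacking yeast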
Active calls of the source: *; / = no result given.

SMILES	tim23-1 inh	PfHsp90 yeast 2	ATG4B inhibitor	SKKanGAS inh	tim10-1 inh	TIM10 inh	tim10-1 confirm	tim10 confirm
O=C(/C=C/c1ccco1)Nc1ccccc1N1CCCCC1	41	/	1	-4	61*	54*	58*	50*
COc1ccc(-c2nc(C=O)cs2)cc1	18	-5	12	0	9	-18	/	/
Cc1nn(-c2ccccc2)c(C)c1CCC(=O)O	0	/	3	-23	-3	-5	/	/
O=[N+]([O-])c1ccccc1C1Nc2cccc3cccc(c23)N1	49	-9	6	16	85*	57*	76*	69*
CCC(C)(C)NC(=O)C(C)OC(=O)c1nsc(Cl)c1Cl (stereo not given)	21	16	-1	0	18	11	/	/
COc1ccc(O)c(/C=N/Nc2nc(C)cc(-c3ccccc3)n2)c1	45	-5	-6	24	43*	42*	40*	47*
CC1=C(CCN2CCN(C(C)C)C(CCO)C2)C(C)(C)CCC1 (stereo not given)	-16	16	7	-17	3	11	/	/
C/C(=N\NC(=S)NCC(C)(C)C)c1cc(F)cc(F)c1O	50	3	-4	90*	42*	44*	41*	60*
O=C(Nc1ccc(Cl)cc1)N(Cc1cccs1)Cc1cccs1	47	2	9	29	47*	57*	41*	-17
Cc1cc(N2CCC(C(=O)Nc3ccc(F)cc3)CC2)nc(-c2ccccc2)n1	11	-11	-10	5	49*	43*	30	-9
CCc1ccc(OCC(=O)OCC(=O)c2ccc3c(c2)NC(=O)CO3)cc1	17	18	-23	-5	-3	8	/	/
COc1ccc(Cl)cc1C(=O)C1CCCN(Cc2cnc(N3CCOCC3)s2)C1 (stereo not given)	10	-24	2	-1	26	-3	/	/
Cc1ccsc1C1Nc2ccccc2-c2nc3ccccc3n21 (stereo not given)	50	5	22	0	51*	54*	39*	-16
O=C(O)/C=C/C(=O)Nc1ccc(Cl)cc1C(=O)c1ccccc1	-5	8	4	-3	-10	-5	/	/
CCOC(=O)c1sc(NC(=O)C2CCC2)cc1C	49	-7	1	-6	44*	55*	42*	36*
CCOC(=O)C1=C(C)c2ccccc2N(C(=O)OC)C1(C)C(=O)OCC (stereo not given)	44	5	-9	/	12	3	/	/
CCOC(=O)C(=Cc1ccc(-n2ccnc2)cc1)C(=O)OCC	38	-7	-14	0	73*	64*	74*	69*
CSc1ccc(/C=N/NC(=O)CN2CCN(Cc3ccccc3)CC2)cc1	17	-13	-13	10	0	8	/	/
CCCN(CCC)C(=S)NC(=O)c1ccc(-c2ccccc2)cc1	32	-25	9	38	42*	44*	16	42*
Cc1cc(C)n(-c2nc(-n3nc(C)cc3C)c3c4c(sc3n2)COC(C)(C)C4)n1	43	/	/	6	50*	41*	34*	25
O=C(NNC(=S)Nc1ccccc1)c1ccc(O)cc1	8	-6	5	-5	-5	3	/	/
CCOC(=O)c1cnc(-n2nc(C)cc2C)nc1NCCO	-12	/	-8	2	13	10	/	/
CN(C(=O)COC(=O)CCC(=O)c1ccccc1)c1c(N)n(Cc2ccccc2)c(=O)[nH]c1=O	13	/	4	2	2	-1	/	/
Cc1oc(-c2ccccc2F)nc1CS(=O)(=O)CC(=O)NCc1ccco1	12	27	-8	2	13	-11	/	/
CCOc1cc(C(=O)O/N=C(\N)c2ccc([N+](=O)[O-])cc2)cc(OCC)c1OCC	16	-15	0	5	61*	46*	49*	42*
SMILES	tim23-1 inh	PfHsp90 yeast 2	ATG4B inhibitor	SKKanGAS inh	tim10-1 inh	TIM10 inh	tim10-1 confirm	tim10 confirm
O=C(/C=C/c1cccc([N+](=O)[O-])c1)c1ccc2c(c1)OCCO2	35	9	-3	1	41*	47*	50*	47*
Oc1ccccc1-c1nc(NCCN2CCOCC2)c2ccccc2n1	44	2	-12	-8	52*	50*	40*	32*
O=C(Nc1ccc2c(c1)OCO2)C1CCCN(c2nc3ccccc3s2)C1 (stereo not given)	45	4	22	6	48*	45*	36*	38*
Cc1ccc(O)c(O)c1	12	/	/	1	9	-10	/	/
Cc1ccc(NC(NC(=O)c2cccs2)C(Cl)(Cl)Cl)cc1C (stereo not given)	30	-24	-4	11	54*	58*	44*	-16
O=C1C(=O)c2ccccc2C(O)=C1c1ccccc1F	-26	-33	3	10	-46	-3	/	/
COc1ccccc1CNC(=O)CCCn1nc(C)c2c(C)n(-c3ccccc3)nc2c1=O	31	16	2	1	35	6	/	/
COc1ccc(/C=C/C(=O)c2ccc3c(c2)OCCO3)cc1[N+](=O)[O-]	21	21	-5	-5	43*	44*	28	40*
CC(=O)c1cccc(NC(=S)NCCc2ccc(F)cc2)c1	24	-22	1	-14	4	23	/	/
O=C(Nc1cccc(-c2nc3ccccc3[nH]2)c1)c1cccc(NC(=O)c2ccco2)c1	-8	-13	-8	21	16	-2	/	/
Cc1nc([N+](=O)[O-])c(Br)n1CC(=O)c1ccc2ccccc2c1	35	/	9	-2	59*	54*	67*	55*
O=C(Nc1ccc(Cl)cc1Cl)c1cccc(N2C(=O)C=CC2=O)c1	37	107*	-3	5	59*	95*	96*	100*
CCC(=O)Nc1ccc(N2CCCCC2)c(C(=O)Nc2ccccc2C)c1	36	6	-3	18	41*	40*	22	38*
CN1C(=O)C(O)(CC(=O)c2cccc(-n3cccc3)c2)c2ccccc21 (stereo not given)	30	14	4	4	51*	46*	38*	29
CC(C)(C)c1ccc(CSc2nnc(-c3ccccn3)n2Cc2ccco2)cc1	41	-10	31	45	42*	45*	48*	38*

From PubChem BioAssay
